We go through nine compounds from PubChem BioAssay (NCI).

Test systems include DU-145 prostate; K-562 leukemia; MALME-3M melanoma; RXF 393 renal; SF-268 CNS; SF-295 CNS; SF-539 CNS; UACC-257 melanoma; M14 melanoma; HCT-15 colon; HT29 colon; SNB-75 CNS; SNB-19 CNS; U251 CNS; PC-3 prostate; SK-MEL-5 melanoma; UACC-62 melanoma; SK-MEL-28 melanoma; LOX IMVI melanoma.
Holding throughout (test): NCI-60 one-dose screen, 48 h (100 = growth as untreated, 0 = no growth, -100 = all killed)
What all share (conditions): 10 µM unless noted

Each structure is given as a SMILES string. Compounds without any hit were thinned out: in the full panel of roughly 83,000, 20% have a hit.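 Single-dose data. Exposure time 48 hours. Values below 10 considered active.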 Unmarked numbers belong to inactive results. The source made the active and inactive calls.

With `COc1ccc(-c2nc(NCCO)[nH]c(=O)c2C#N)cc1`, the growth is 101% in the assay on DU-145 prostate; 97.1% in the assay with K-562 leukemia; 101% with MALME-3M melanoma; 117% with RXF 393 renal; 99.2% with SF-268 CNS; 97.1% with SF-295 CNS. In addition, the growth in the assay on SF-539 CNS was 104%; in the assay on UACC-257 melanoma it was 112%; in the assay with M14 melanoma, 99.9%; in the assay on HCT-15 colon it was 104%; with HT29 colon, 94.7%; in the assay on SNB-75 CNS it was 91.8%. Moreover, the growth in the assay on SNB-19 CNS is 105%; with U251 CNS, 103%; in the assay on PC-3 prostate, 91.4%; with SK-MEL-5 melanoma it was 107%; in the assay with UACC-62 melanoma, 102%.
Regarding `Cc1nc2ccccc2n1-c1ncnc2c1CC(C)c1ccccc1N2C` (stereo not given), the growth in the assay on DU-145 prostate was 96.2%; with K-562 leukemia it was 31.2%; with MALME-3M melanoma it was 105%; in the assay with RXF 393 renal, 102%; in the assay on SF-268 CNS, 94.2%; in the assay with SF-295 CNS it was 77.9%. Moreover, the growth with SF-539 CNS was 93.9%; with UACC-257 melanoma, 91.5%; in the assay with M14 melanoma it was 71.3%; in the assay on HCT-15 colon, 75.4%; in the assay with HT29 colon, 59.5%; in the assay on SNB-75 CNS, 70.3%. Moreover, the growth was 86% in the assay on SNB-19 CNS; 78.8% in the assay on U251 CNS; 67.2% in the assay with PC-3 prostate; 91.3% in the assay with SK-MEL-5 melanoma; 71.2% with UACC-62 melanoma; 91.7% with SK-MEL-28 melanoma.
Take `CN1CCN(Cc2ccc(NC(=O)c3ccc(C(C)(C)C)c(C#Cc4cnc5cccnn45)c3)cc2C(F)(F)F)CC1`: the growth was -76.7% (active) with DU-145 prostate; -53% (active) in the assay on K-562 leukemia; -53.7% (active) with MALME-3M melanoma; -78.7% (active) with RXF 393 renal; -74.7% (active) in the assay with SF-268 CNS; -59.9% (active) in the assay on SF-295 CNS. In addition, the growth was -76.3% (active) in the assay on SF-539 CNS; -37.7% (active) in the assay with UACC-257 melanoma; -69.2% (active) with M14 melanoma; -73.2% (active) in the assay with HCT-15 colon; -83.5% (active) with HT29 colon; 74.8% with SNB-75 CNS. The growth is -63.1% (active) with SNB-19 CNS; -87.9% (active) in the assay with U251 CNS; -65.6% (active) with PC-3 prostate; -60.3% (active) with SK-MEL-5 melanoma; -71% (active) with UACC-62 melanoma; -87.7% (active) in the assay on LOX IMVI melanoma. Also, the growth in the assay with SK-MEL-28 melanoma is -68.8% (active).
As to `O=C1/C(=C/c2ccc(F)cc2)Sc2c(Br)cccc21`, the growth in the assay on DU-145 prostate was 99.7%; in the assay on K-562 leukemia it was 80%; in the assay with MALME-3M melanoma, 99.9%; in the assay on RXF 393 renal, 85.8%; in the assay with SF-268 CNS, 79%; in the assay with SF-295 CNS it was 87.3%. Also, the growth in the assay on SF-539 CNS was 75.5%; in the assay with UACC-257 melanoma it was 85.9%; with M14 melanoma it was 92.8%; with HCT-15 colon it was 75.8%; with HT29 colon, 100%; in the assay with SNB-75 CNS, 87.7%. In addition, the growth with SNB-19 CNS is 95.6%; in the assay with U251 CNS it was 70.4%; with PC-3 prostate, 70.4%; in the assay on SK-MEL-5 melanoma, 88.1%; in the assay with UACC-62 melanoma, 55.7%; in the assay on LOX IMVI melanoma, 82%. In addition, in the assay on SK-MEL-28 melanoma, the growth was 110%.
As to `CCCCC[C@H](O)C/C=C1/C(=O)C=C[C@@H]1C/C=C\CCCC(=O)OC`, the growth in the assay with DU-145 prostate was 53.2%; with K-562 leukemia, 5.84% (active); in the assay on MALME-3M melanoma, 107%; in the assay on RXF 393 renal, 70.8%; in the assay with SF-268 CNS it was 34.9%; in the assay on SF-295 CNS, 82.2%. The growth in the assay on SF-539 CNS was 91.3%; in the assay on UACC-257 melanoma, 74.5%; with M14 melanoma, 13.6%; with HCT-15 colon, 20.8%; in the assay on SNB-75 CNS, 96.5%; with SNB-19 CNS, 60.4%. Also, the growth is 45.5% in the assay with U251 CNS; 26.5% in the assay with PC-3 prostate; 38% with SK-MEL-5 melanoma; 13.6% in the assay on UACC-62 melanoma; -43.2% (active) in the assay on LOX IMVI melanoma; 28.3% in the assay on SK-MEL-28 melanoma.
Consider `O=C(O)c1cn(C2CC2)c2cc(N3CCN(C(=O)Nc4nc(-c5ccc(Cl)cc5)cs4)CC3)c(F)cc2c1=O`, for which the growth with DU-145 prostate is 11.4%; in the assay on K-562 leukemia, 8.49% (active); with MALME-3M melanoma, -20.2% (active); in the assay on RXF 393 renal, 41.6%; in the assay on SF-268 CNS, 20.6%; with SF-295 CNS, -3.25% (active). Further, the growth is 14.7% with SF-539 CNS; -12.5% (active) with UACC-257 melanoma; 7.05% (active) in the assay on HCT-15 colon; 5.06% (active) in the assay on HT29 colon; 9.36% (active) with SNB-75 CNS; 23.9% with SNB-19 CNS. The growth with U251 CNS was 10.8%; in the assay on PC-3 prostate, -2.99% (active); with SK-MEL-5 melanoma it was -60.3% (active); with UACC-62 melanoma, -4.17% (active); with LOX IMVI melanoma, -66.8% (active); with SK-MEL-28 melanoma, 39.4%.
Regarding `c1ccc(OCc2nnc(-c3ccc(Oc4ccccc4)cc3)o2)cc1`, the growth in the assay on DU-145 prostate is 99.1%; with K-562 leukemia, 93.2%; in the assay on MALME-3M melanoma, 101%; in the assay on RXF 393 renal, 106%; in the assay on SF-268 CNS, 89.2%; with SF-295 CNS it was 103%. The growth in the assay with SF-539 CNS was 103%; in the assay with UACC-257 melanoma, 109%; in the assay on M14 melanoma, 98.2%; in the assay on HCT-15 colon, 103%; in the assay with HT29 colon it was 103%; in the assay with SNB-75 CNS it was 98.5%. Also, the growth in the assay with SNB-19 CNS is 103%; in the assay on U251 CNS, 95.4%; in the assay on PC-3 prostate, 78.9%; in the assay with SK-MEL-5 melanoma, 100%; in the assay on UACC-62 melanoma it was 90.9%; with LOX IMVI melanoma, 102%. Also, in the assay on SK-MEL-28 melanoma, the growth is 116%.
Turning to `O=C(O)CCC/C=C\C[C@H]1C=CC(=O)/C1=C/C[C@@H](O)CCc1cccc(C(F)(F)F)c1`, the growth was 13.6% in the assay on DU-145 prostate; 3.71% (active) in the assay on K-562 leukemia; 79.1% with MALME-3M melanoma; -65.7% (active) in the assay with RXF 393 renal; 3.06% (active) in the assay on SF-268 CNS; -40.4% (active) with SF-295 CNS. Also, the growth in the assay with SF-539 CNS was -1.94% (active); in the assay on UACC-257 melanoma, -5.2% (active); with M14 melanoma, -16.2% (active); with HCT-15 colon, -55.8% (active); with HT29 colon, -8.89% (active); in the assay on SNB-75 CNS, 72.8%. In addition, the growth is 7.63% (active) in the assay on SNB-19 CNS; -71.1% (active) with U251 CNS; -19.3% (active) with PC-3 prostate; -62.2% (active) in the assay on UACC-62 melanoma; -60.9% (active) in the assay with LOX IMVI melanoma; -43.6% (active) with SK-MEL-28 melanoma.
Turning to `COc1ccc(-c2csc(NC(=O)N3CCN(c4cc5c(cc4F)c(=O)c(C(=O)O)cn5C4CC4)CC3)n2)cc1`, the growth in the assay with DU-145 prostate was 10.6%; in the assay on K-562 leukemia, 11.7%; in the assay with MALME-3M melanoma, -11.4% (active); with RXF 393 renal, 34.4%; with SF-268 CNS it was 20%; in the assay with SF-295 CNS it was -4.61% (active). Moreover, the growth in the assay with SF-539 CNS is 20.6%; in the assay with UACC-257 melanoma, -17.6% (active); with M14 melanoma, 9.8% (active); with HCT-15 colon, 14.6%; in the assay with HT29 colon, 2.34% (active); in the assay with SNB-75 CNS, -2.38% (active). Also, the growth with SNB-19 CNS is 20.8%; with U251 CNS, 6.54% (active); in the assay with PC-3 prostate, -0.577% (active); in the assay with SK-MEL-5 melanoma, -39.9% (active); in the assay on UACC-62 melanoma it was -14.2% (active); with LOX IMVI melanoma, -76.4% (active). Moreover, in the assay with SK-MEL-28 melanoma, the growth is 33.7%.
